# Test results reported in PubChem BioAssay AID651813 (National Center for Advancing Translational Sciences (NCATS), 2012).
# In all, about 2,100 compounds went through this assay and about 1,100 (52%) were called active. About 27% were inconclusive and are not listed. The set was probably picked from earlier hits. The list shows a part of the results. Values without a mark were called inactive. Calls come from the whole dose curve; as a rule, active = well fitted inhibition curve with a large enough effect; inconclusive = small, poorly fitted or top-dose-only effect; inactive = no such curve, though single readings can be large or run the other way.
# Molecular target: DNA dC->dU-editing enzyme APOBEC-3G (Homo sapiens) (UniProt Q9HC16)
# Experiment: qHTS for inhibitors of Vif-A3G interactions: Cherry picks counterscreen;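 note: hits raise yellow fluorescence by blocking Vif-driven A3G-eYFP degradation; nearly all actives have a fitted effect of over 70% in size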;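 for max response: max response given as percent of control signal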
# Conditions: HeLa A3G-eYFP + Vif (tagged APOBEC3G with the HIV-1 protein that degrades it), eYFP fluorescence, 24 h
# Procedure, shortened: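 Readout is eYFP fluorescence (488 nm excitation, 500-530 nm emission) measured on Acumen Explorer after 24 h compound exposure, several concentrations, at 37 deg C. Cells: HeLa stably co-expressing Vif and C-terminally eYFP-tagged A3G; MG132 positive control.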
# Potency is the fitted concentration of half-maximal effect.
# Chain of DNA dC->dU-editing enzyme APOBEC-3G (Homo sapiens) (Q9HC16 whole entry, looked up): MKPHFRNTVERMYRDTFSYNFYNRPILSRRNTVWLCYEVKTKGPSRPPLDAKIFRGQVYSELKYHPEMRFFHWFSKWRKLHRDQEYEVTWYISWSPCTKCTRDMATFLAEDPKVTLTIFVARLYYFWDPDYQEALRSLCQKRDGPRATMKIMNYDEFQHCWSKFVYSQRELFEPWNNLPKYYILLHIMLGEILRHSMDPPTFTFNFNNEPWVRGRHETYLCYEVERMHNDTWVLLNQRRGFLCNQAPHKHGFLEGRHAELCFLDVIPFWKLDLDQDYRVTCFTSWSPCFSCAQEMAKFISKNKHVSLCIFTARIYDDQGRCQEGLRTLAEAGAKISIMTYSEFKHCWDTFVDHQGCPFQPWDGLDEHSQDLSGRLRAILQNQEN
SMILES,Potency,max response [%]
CC[N+](C)(C(=O)O)/C(=C\c1ccccc1)c1ccnc2ccccc12 (stereo unspecified),16.4 µM (active),–
C=C(NC(=O)C(=C)NC(=O)c1csc(C2=NC3c4csc(n4)C4NC(=O)c5csc(n5)C(C(C)(O)C(C)O)NC(=O)C5CSC(=N5)/C(=C/C)NC(=O)C(C(C)O)NC(=O)c5csc(n5)C3(CC2)NC(=O)C(C)NC(=O)C(=C)NC(=O)C(=C)NC(=O)C(C(C)C)NC2C=Cc3c(C(C)O)cc(nc3C2O)C(=O)OC4C)n1)C(N)=O (stereo unspecified),7.04 µM (active),–
Cc1oc(C)c2c(=O)ccc3c(c12)OC(N)=C(C#N)C3c1ccc(F)cc1 (stereo unspecified),–,44.8
CCc1cccc2cc3c(N)c(C(=O)Nc4ccc(S(=O)(=O)N5CCCC5)cc4)sc3nc12,5.59 µM (active),–
O=C(c1ccccc1F)n1c2c(c3ccccc31)CCCC2,15.8 µM (active),–
CCCn1nnc(NC(=S)NC(=O)c2ccccc2OC)n1,–,9.21
Cc1ccc(Cn2c(SCc3ccc(C(=O)NC4CCCC4)cc3)nc3ccncc32)cc1,–,-1.29
Cc1c(/C=N\NC(=O)c2cc3ccccc3o2)c2ccccc2n1C,3.96 µM (active),–
COc1ccccc1-c1cc(-c2ccccc2)nc(SC(C(N)=O)c2ccccc2)c1C#N (stereo unspecified),–,-23.2
Cc1cc2nc3c(=O)n(Cc4ccccc4)c(=O)[nH]c3nc2cc1N,6.27 µM (active),–
CCCCCCc1cc2cc(-c3nnc(-c4ccccc4)o3)c(=O)oc2cc1O,1.98 µM (active),–
O=C(Nc1cc(=O)[nH]c(=O)[nH]1)c1cc(Cl)ccc1Cl,3.14 µM (active),–
COc1cc2ccccc2cc1C(=O)N/N=C/c1cccs1,1.77 µM (active),–
COc1ccc2c(c1)c(C(=O)N/N=C/c1ccc(Cl)cc1)c(C)n2C,12.5 µM (active),–
CCN(CC)c1ccc(/C=C2\SC(N)=NC2=O)cc1,7.9 µM (active),–
COc1ccc(CN2C(=O)C(C)Nc3ncnc(N4CCc5ccccc5C4)c32)cc1 (stereo unspecified),3.53 µM (active),–
CCOc1cc(N(CC)CC)ccc1/C=C(/C#N)c1nc2ccccc2[nH]1,–,57.6
Cc1ccc(-c2nc3ncccc3o2)cc1NC(=O)c1ccc([N+](=O)[O-])o1,–,3.91

SMILES,Potency,max response [%]
Cc1cc(NC(=O)/C(C#N)=C\c2ccc(-c3ccc(SC(F)F)cc3)o2)n(-c2ccccc2)n1,2.59 µM (active),–
COc1ccc(NC(=O)c2cc(-c3ccccc3OC)on2)cc1,3.14 µM (active),–
Cc1ccc2[nH]c(C(=O)NN=C3CCCCC3)c(-c3ccccc3)c2c1,–,4.2
O=C(/C=C/c1cccs1)NCc1ccc2c(c1)OCO2,–,-24.4
CCC(=O)NC(=S)Nc1cccc(Cl)c1N1CCCC1,–,-18
COc1ccc(NS(=O)(=O)c2cc(NC(=O)c3ccc(=O)[nH]c3)ccc2N2CCCC2)cc1,5.59 µM (active),–
S=C(NCCSCc1ccc(Cl)cc1)Nc1ccccc1,–,-13.3
CO/N=C\CC(=O)Nc1ccc(Oc2ccccc2)cc1,1.98 µM (active),–
COc1ccc(C2=NOC(C(=O)NCc3ccc(F)cc3)C2)cc1OC (stereo unspecified),1.12 µM (active),–
CN(C)C=Nc1c(Br)cc(Br)c2nonc12,4.61 µM (active),–
CN1CCCc2cc(/C=C/c3ccnc4ccccc34)ccc21,5.8 µM (active),–
Cc1ccc(Cl)cc1NC(=O)Nc1cn(CC(C)C)c(=O)c2ccccc12,–,10.5
CC(=O)Nc1ccc(S(=O)(=O)Nc2nc3ccccc3nc2Nc2ccc3ccccc3c2)cc1,–,-17.6
Cc1csc(NC(=O)CCC(=O)N(CC(=O)NC2CCCC2)Cc2ccccc2)n1,–,-14.8
COc1ccc(C(=S)N2CCN(c3cccc(Cl)c3)CC2)c(OC)c1,3.53 µM (active),–
Cc1cc(C)nc(-n2nc(C)cc2NC(=O)c2ccc(F)cc2F)n1,–,-9.45
Cc1noc(C)c1CSc1nc2ccccc2c(=O)n1-c1ccccc1,4.98 µM (active),–
Cc1cccc(C)c1OCCNC(=O)C(=O)NCc1ccco1,2.8 µM (active),–
